ADAM10 inh = human ADAM10 inhibitors, primary screen, biochemical, QFRET, HTS. recombinant ADAM10, EDANS/DABCYL FRET peptide cleavage, 3 h. inhibition, % at 7 µM. AID 720582, 2013. 0.62% of 370,000 active. Disintegrin and metalloproteinase domain-containing protein 10 (Homo sapiens), O14672;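 active = inhibition above a per-campaign cutoff equal to the mean of compounds falling between control-based bounds plus 3 SD, cut at about 20% in these data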;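 also: 0% = DMSO wells while the 100% control is not disclosed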
Target sequence (O14672 214-748 limits assumed): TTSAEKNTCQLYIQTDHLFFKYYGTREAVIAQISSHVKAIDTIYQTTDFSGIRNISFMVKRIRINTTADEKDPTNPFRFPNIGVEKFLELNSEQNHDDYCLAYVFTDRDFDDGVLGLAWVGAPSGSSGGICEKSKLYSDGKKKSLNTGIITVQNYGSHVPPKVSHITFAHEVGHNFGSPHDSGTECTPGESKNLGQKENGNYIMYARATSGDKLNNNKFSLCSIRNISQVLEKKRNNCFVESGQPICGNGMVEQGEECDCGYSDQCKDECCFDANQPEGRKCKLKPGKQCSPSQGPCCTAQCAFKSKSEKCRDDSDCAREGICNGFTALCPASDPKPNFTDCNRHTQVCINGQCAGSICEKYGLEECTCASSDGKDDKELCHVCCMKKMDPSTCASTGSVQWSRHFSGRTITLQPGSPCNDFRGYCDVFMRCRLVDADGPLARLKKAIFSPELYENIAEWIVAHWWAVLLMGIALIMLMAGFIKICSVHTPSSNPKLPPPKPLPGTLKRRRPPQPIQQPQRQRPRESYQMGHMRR
NPR2 activator = human GC-B receptor activators, primary screen, HEK293 GC-B cells, cGMP TR-FRET, EC30 CNP | Atrial natriuretic peptide receptor 2 (Homo sapiens), P20594 | 0% at EC30 CNP, 100% saturating CNP | 0.11% of 370,000 active | AID 1920062, 2024 | activation, % at 10 µM;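 active = activation at 10 µM reaching about 35% in either raw or pattern-adjusted values, limit read from the data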
GC-A act = GC-A stimulated cGMP production enhancers – HEK293 GC-A cells, cGMP TR-FRET, EC30 ANP, primary screen. Atrial natriuretic peptide receptor 1 (Homo sapiens), P16066. 0.14% of 370,000 active. AID 1671463, 2021. 0% at EC30 ANP, 100% saturating ANP. activation, % at 10 µM; in the data active = activation above about 40%
ADAM17 inh = ADAM17 inhibitors, primary screen, biochemical, QFRET | Disintegrin and metalloproteinase domain-containing protein 17 (Homo sapiens), P78536 | recombinant ADAM17, EDANS/DABCYL FRET peptide cleavage | inhibition, % at 6.95 µM | 0.83% of 370,000 active | AID 720648, 2013;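 active = inhibition above the mean of compounds lying between control limits plus 3 SD, set per campaign, cut at about 8.5% in these data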;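 also: 0% = DMSO-only wells as the low control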
ADAM10 confirm = human ADAM10 inhibitors, confirmation, biochemical, QFRET, triplicate. ADAM10 QFRET peptide cleavage, EDANS fluorescence. 1% of 2,100 active. inhibition, % at 6.95 µM. shares compounds with ADAM10 inh;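 active = inhibition above about 20% chosen separately for each screening run, limit read from the data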;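 also: 0% = DMSO wells and 100% = marimastat wells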
ADAM17 counter = ADAM17 inhibitors, counter-screen for ADAM10 exosite inhibitor project, biochemical, QFRET, high throughput; shares compounds with ADAM10 inh; ADAM17 QFRET peptide cleavage, EDANS fluorescence; inhibition, % at 6.95 µM; 0.5% of 2,100 active;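 active = mean triplicate inhibition above the solvent-only control wells' mean plus 3 SD, cut at about 12% in these data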;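 also: 0% = DMSO wells and 100% = marimastat wells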
ADAM10 counter = ADAM10 inhibitors, counter-screen for ADAM17 exosite inhibitor project, biochemical, FRET, human ADAM10 | shares compounds with ADAM17 inh | 47% of 2,900 active | inhibition, % at 6.95 µM | AID 743256, 2014 | recombinant ADAM10, EDANS/DABCYL FRET peptide cleavage, 3 h;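 active = mean inhibition over the triplicate runs exceeds the activity threshold set in the earlier primary screen, cut at about 20% in these data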;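 also: 0% = DMSO wells and 100% = marimastat wells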
ADAM17 confirm = ADAM17 inhibitors, hit retest, confirmation, biochemical, QFRET peptide cleavage; inhibition, % at 6.95 µM; 65% of 2,900 active; recombinant ADAM17, EDANS/DABCYL QFRET peptide cleavage; shares compounds with ADAM17 inh;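 active = mean inhibition across replicates above the hit cutoff set in the primary screen, cut at about 8.5% in these data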;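 also: 0% = DMSO wells and 100% = marimastat wells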
The depositor's hits bear a star; nt = not tested or not shown. Rows were chosen to be rich in hits. Some 1.3% of all compounds tested hit in one or more screens of this group.

SMILES	ADAM10 inh	NPR2 activator	GC-A act	ADAM17 inh	ADAM10 confirm	ADAM17 counter	ADAM10 counter	ADAM17 confirm
C=CC[C@H](CC(=O)N(CCO)Cc1ccccc1)C(=O)N[C@H](COC(=O)[C@@H](CC=C)Cc1ccc(F)cc1)Cc1c[nH]c2ccccc12	26.8*	-11.3	-6.7	14.8*	7.9	2.9	41.3*	23.3*
C[C@@H]1CC=C[C@H]2[C@H]1C(=O)N(Cc1ccccc1)[C@H]2c1ccc(-c2cc3ccccc3s2)cc1F	-7.3	1.6	0.7	2.1	nt	nt	nt	nt
Cc1cc(C)cc(NC(=O)CCn2ccnc2)c1	-6.0	1.8	-2.5	1.6	nt	nt	nt	nt
N#Cc1cc(N2CCCCC2)c([N+](=O)[O-])cc1C#N	7.0	-10.3	-5.3	2.1	nt	nt	nt	nt
O=C(CN1CCC(N2CCCCC2)CC1)N1CCOCC1	0.1	4.8	-0.9	0.1	nt	nt	nt	nt
CCCCCCCCCCSc1n[nH]c(N)n1	45.1*	-3.4	3.1	18.9*	1.6	1.1	17.5	10.1*
CCOc1ccccc1NC(=O)COC(=O)C(CC)c1ccccc1 (centres undefined)	21.7*	-2.0	-2.0	11.4*	1.8	-0.1	15.8	5.0
O=C(Nc1cccc(S(=O)(=O)Nc2ccc(Cl)cc2)c1)c1cc2c(s1)CCCC2	26.6*	-0.7	-2.1	15.4*	14.0	4.4	45.3*	27.1*
O=C(Nc1ccccc1)c1cc(C2CCCCN2S(=O)(=O)Cc2cccc(C(F)(F)F)c2)on1 (centres undefined)	29.5*	1.0	-0.2	17.3*	1.9	1.2	25.7*	11.5*
CCOc1ccc(NS(=O)(=O)c2csc(C(N)=O)c2)cc1	-2.1	-3.9	-4.2	-0.6	nt	nt	nt	nt
COc1ccc(-c2n[nH]c(C)c2-c2cnn(-c3ccccc3)c2)c(O)c1	29.8*	1.2	1.9	14.9*	3.2	1.3	23.0*	13.6*
C[C@H](CO)N1C[C@H](C)[C@@H](CN(C)C(=O)Nc2ccccc2)Oc2c(NC(=O)Nc3ccc(C(F)(F)F)cc3)cccc2C1=O	25.6*	-6.7	-3.3	12.4*	2.0	0.5	36.6*	19.3*
COc1cc(/C=C2\SC(=S)N(Nc3ccccc3)C2=O)ccc1O	14.6	-6.6	1.4	4.4	nt	nt	nt	nt
Cc1ccc(S(=O)(=O)N(C)c2ccc(C(=O)Nc3cccc(C)n3)cc2)cc1	19.8*	4.6	-1.9	15.0*	1.2	0.5	10.5	7.5
C[C@@H]1CN([C@H](C)CO)C(=O)CCCn2nncc2CO[C@@H]1CN(C)S(=O)(=O)c1ccccc1C#N	-12.8	1.6	3.8	3.1	nt	nt	nt	nt
Cc1cc(C)c(C)c(S(=O)(=O)N2CCC(C(=O)N3CCCCCCC3)CC2)c1C	-8.4	2.3	0.8	1.7	nt	nt	nt	nt
NS(=O)(=O)c1ccc(NCc2cc(Cl)ccc2OCc2ccccc2F)cc1	31.0*	-19.0	-10.7	14.3*	10.9	3.6	47.4*	21.1*
COc1cccc(CNC(=O)CC(NC(=O)c2ccccc2)c2ccccc2)c1 (centres undefined)	4.8	-2.2	0.5	-5.4	nt	nt	nt	nt
CCn1c(CNc2nc(-c3ccccc3)cs2)nnc1SCC(=O)NCc1ccccc1	20.3*	-11.1	-6.6	10.7*	2.2	0.2	9.9	12.7*
C[C@@H]1CCCCO[C@@H](CN(C)C(=O)Nc2ccc3c(c2)OCO3)[C@@H](C)CN([C@H](C)CO)C(=O)c2cc(NC(=O)Nc3ccc(C(F)(F)F)cc3)ccc2O1	21.3*	1.6	0.6	9.8*	11.1	2.5	41.9*	21.6*
O=C(Nc1ccn(CCCNC2CCN(Cc3ccccc3)CC2)c(=O)n1)OCc1ccccc1	-8.3	2.9	-0.8	-3.2	nt	nt	nt	nt
Cc1nc2cc(NC(=O)c3ccc(Cl)cc3)ccc2n1C	22.9*	0.4	5.1	0.2	1.3	-0.2	nt	nt
C=CC[C@H](CC(=O)N(CCO)Cc1ccccc1)C(=O)N[C@@H](COC(=O)[C@@H](CC=C)CC(=O)OC(C)(C)C)Cc1c[nH]c2ccccc12	37.1*	-3.0	-3.0	21.4*	2.8	0.7	28.7*	15.4*
O=C(OC12CCCN(C1)/C(=C/c1ccc(Cl)cc1)C2)c1ccc(Cl)cc1 (centres undefined)	-13.3	-0.7	5.5	0.3	nt	nt	nt	nt
COC(=O)[C@]12C[C@H](CC(=O)N3CCCC3)C(=O)N(Cc3ccco3)C1=C[C@H](COCc1ccccc1)O[C@@H]2C	-3.4	-1.9	-0.1	-4.0	nt	nt	nt	nt
SMILES	ADAM10 inh	NPR2 activator	GC-A act	ADAM17 inh	ADAM10 confirm	ADAM17 counter	ADAM10 counter	ADAM17 confirm
CCOC(=O)[C@]12CCC=C1N(Cc1ccc(Cl)cc1Cl)C(=O)[C@H](CC(=O)NCc1ccccc1)C2	8.0	-1.7	-6.1	4.8	nt	nt	nt	nt
O=C(Nc1ccc(Cl)c(Cl)c1)OCCNC(=O)c1cccc(Cl)c1	28.1*	-8.4	-10.1	9.0*	4.6	1.3	28.2*	15.7*
Cc1cc(-c2n[nH]c(=S)n2/N=C/c2ccccc2[N+](=O)[O-])n[nH]1	21.1*	-1.8	-2.4	10.9*	-1.4	-0.3	0.3	4.1
CN(C)CCNC(=O)C(=O)Nc1ccc2c(c1)N(S(=O)(=O)c1cccs1)CCC2	-3.6	2.3	1.3	-1.0	nt	nt	nt	nt
CCc1nc2ccc(C(=O)NCc3ccc4c(c3)OCO4)cn2c1N(C)Cc1ccc(OC)cc1	29.7*	18.5	12.9	18.7*	4.1	1.2	23.9*	14.8*
O=C(NCc1ccc(Cl)c(Cl)c1)c1cc(C2CCCCN2C(=O)CCc2ccccc2)on1 (centres undefined)	25.1*	4.2	-2.8	9.2*	5.2	0.8	18.5	10.4*
COC(=O)c1cc(NC(=O)CN(c2cccc(OC)c2)S(=O)(=O)c2ccccc2)ccc1Cl	23.6*	-0.8	-5.3	11.6*	6.5	3.9	34.5*	17.3*
O=C(Nc1ccc(Nc2ccccc2)cc1)C(Cl)(Cl)Cl	25.6*	7.8	2.2	9.8*	5.3	1.5	8.0	4.3
Cc1ccc(-c2cc(-c3ccccc3Cl)[nH]n2)c(O)c1	24.2*	-4.4	6.5	9.5*	6.2	2.4	15.1	9.1*

Assay outcomes as filed in PubChem.
